Here are results for 22 compounds from PubChem BioAssay (NCATS).

Results filed as inconclusive are left out. Where a call stands in place of a potency, no number is given. Activity calls are given as the source filed them. The call rests on the fitted dose curve; in most records, active means well fitted cell-killing curve with a large enough effect; inconclusive means small, poorly fitted or top-dose-only effect, or effect the other way; inactive means no such curve, though single readings can be large or run the other way.
Further: nearly all actives have a fitted effect of over 30% in size.
Potency means the concentration at half of the fitted maximal effect.

The first experiment in a line: Quantitative High-Throughput drug screen in 47 multiple myeloma cell lines against the NCATS MIPE library collection: PCM6_Riken cell viability assay (AID 1919870). The conditions noted are these: CellTiter-Glo ATP, 48 h; series mostly up to 45.8 µM. The essentials: (§1)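 Plated at 500 cells per well, myeloma lines received MIPE 4.0 compounds by pin tool. Following 48 h culture at 37 °C, CellTiter-Glo luminescence gave viability relative to DMSO and media-only controls.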
Turning to `CCOC(=O)c1c(C(C#N)=CN)c2ccc(Cl)c(Cl)c2n1C`, the Potency entry was “inactive”.
On the same count and under the same terms, then `COc1cc([C@@H]2c3cc4c(cc3[C@@H](O)C3COC(=O)C32)OCO4)cc(OC)c1O` (stereo not given in full), with 46.9 nM (active); and `C[C@@]12OC(=O)[C@]1([C@@H](O)[C@@H]1C=CCCC1)NC(=O)[C@H]2CCCl`, with 10.5 nM (active); and `COc1ccc(CC2NCCc3cc(OC)c(OC)cc32)cc1OC` (stereo not given), with 8330 nM (active).
Still for that read-out and setting: then `c1ccc2c(CN3CCNCC3)cccc2c1`, with “inactive”; and `C[C@@H]1O[C@@H](O[C@@H]2C=C3CC[C@@H]4[C@@H](CC[C@]5(C)[C@H](c6ccc(=O)oc6)CC[C@@]45O)[C@@]3(C)CC2)[C@H](O)[C@H](O)[C@H]1O`, with 9.3 nM (active).
On the same count and under the same terms, as for `CC(C)(C)[C@]1(O)C[C@@H]2OC(=O)C[C@@]23C(=O)O[C@@H]2OC(=O)[C@H](O)C213` (stereo not given in full), the entry is “inactive”; as for `O=C(NCC1CCOCC1)c1cnc(Nc2ccc(Cl)cc2Cl)nc1C(F)(F)F`, 5900 nM (active).

A short description of a further experiment: Quantitative High-Throughput drug screen in 47 multiple myeloma cell lines against the NCATS MIPE library collection: RPMI8226_ATCC cell viability assay (AID 1919871). To be noted: RPMI8226 myeloma viability, CellTiter-Glo ATP luminescence, 48 h; series mostly up to 45.8 µM. The essentials: as §1
Background: Cellular ATP, detected with luciferase, serves as a proxy for viable cell number.
As for `C[C@]12CC[C@H]3[C@@H](CCC4=CC(=O)CC[C@@]43C)[C@H]1CC[C@H]2O`, the Potency result is “inactive”.
The same measure, in the same setting: as for `CC(N[C@H]1C[C@H]1c1ccccc1)c1ccc2c(c1)OCCO2` (stereo not given in full), the entry is “inactive”; as for `C[C@H]([C@H](O)CCC(C)(C)O)[C@H]1CC[C@@]2(O)C3=CC(=O)[C@@H]4C[C@@H](O)[C@@H](O)C[C@]4(C)[C@@H]3CC[C@]12C`, 20900 nM (active); as for `C#C[C@]1(O)C=C[C@@H]2[C@@H]3CCC4=CC(=O)CC[C@@H]4[C@H]3CC[C@@]21CC`, “inactive”.
Still for that read-out and setting: as for `O=c1cccc2n1CC1CNC[C@H]2C1`, the entry is “inactive”; as for `CC(=Cc1csc(C)n1)[C@@H]1C[C@H]2O[C@]2(C)CCC[C@H](C)[C@@H](O)[C@@H](C)C(=O)C(C)(C)[C@@H](O)CC(=O)O1`, “inactive”.
Same read-out and setting: then `CC(=CCCC1=CCC(C2=CC(=O)OC2O)OC1O)CCC1=C(C)CCCC1(C)C` (stereo not given), with 11.8 nM (active).
For the compound `CC(=Cc1csc(C)n1)[C@@H]1C[C@H]2O[C@@H]2CCC[C@H](C)[C@@H](O)[C@@H](C)C(=O)C(C)(C)[C@@H](O)CC(=O)O1`, the Potency entry is “inactive”.
Still for that read-out and setting: then `COC(=O)[C@@H](N)CCCN=C(N)N[N+](=O)[O-]`, with “inactive”; and `Cc1c(C(=O)Nc2cccc(C(F)(F)F)c2)cc(-c2ccccc2)n1CCCN1CCOCC1`, with 14800 nM (active); and `CC[C@@H](C(N)=O)N1CCCC1=O`, with “inactive”.
Same read-out and setting: then `CCCC[N+]1(C)[C@H]2CC(OC(=O)[C@H](CO)c3ccccc3)C[C@H]1[C@H]1O[C@H]12` (stereo not given in full), with “inactive”.
The same measure, in the same setting: as for `CCOC(=O)c1c(C(C#N)=CN)c2ccc(Cl)c(Cl)c2n1C`, the entry is “inactive”.
Take `COc1cc([C@@H]2c3cc4c(cc3[C@@H](O)C3COC(=O)C32)OCO4)cc(OC)c1O` (stereo not given in full): the Potency was 118 nM (active).
On the same count and under the same terms, as for `C[C@@]12OC(=O)[C@]1([C@@H](O)[C@@H]1C=CCCC1)NC(=O)[C@H]2CCCl`, the figure is 29.6 nM (active); as for `COc1ccc(CC2NCCc3cc(OC)c(OC)cc32)cc1OC` (stereo not given), “inactive”; as for `c1ccc2c(CN3CCNCC3)cccc2c1`, “inactive”.
Take `C[C@@H]1O[C@@H](O[C@@H]2C=C3CC[C@@H]4[C@@H](CC[C@]5(C)[C@H](c6ccc(=O)oc6)CC[C@@]45O)[C@@]3(C)CC2)[C@H](O)[C@H](O)[C@H]1O`: the Potency was 23.5 nM (active).
The same measure, in the same setting: as for `CC(C)(C)[C@]1(O)C[C@@H]2OC(=O)C[C@@]23C(=O)O[C@@H]2OC(=O)[C@H](O)C213` (stereo not given in full), the entry is “inactive”.
As for `C=C1C[C@H]2[C@H]3CCC(=O)[C@@]3(C)CC[C@@H]2[C@@]2(C)C=CC(=O)C=C12`, the Potency is 18700 nM (active).
The same measure, in the same setting: then `N=c1c2c(-c3ccccc3)c(-c3ccccc3)n(Cc3ccccc3)c2ncn1C1CCC(O)CC1` (stereo not given), with 14800 nM (active); and `O=C(NCC1CCOCC1)c1cnc(Nc2ccc(Cl)cc2Cl)nc1C(F)(F)F`, with “inactive”.
